From PubChem BioAssay (NCATS)
Values joined by “and” are separate entries in the source; they are usually repeats but may differ in a detail not shown here. Equal values may be shown once. Results filed as inconclusive are left out. Where a call stands in place of a potency, no number is given. Active and inactive are the calls of the source. Unless noted, calls come from the whole dose curve.

Columns and labels:
[1] = qHTS assay for small molecule agonists of retinoid X receptor alpha signaling (AID 588544); settings: HEK293T RXRa-UAS-bla, beta-lactamase reporter, 18 h; 530 nm emission
[2] = target: Retinoic acid receptor RXR-alpha (Homo sapiens) (UniProt P19793); experiment: as above; settings: HEK293T RXRa-UAS-bla, beta-lactamase reporter, 18 h; series mostly up to 76.7 µM
[3] = target: Thyroid hormone receptor beta (Homo sapiens) (UniProt P10828); experiment: qHTS assay for small molecule agonists of thyroid hormone receptor beta signaling (AID 588545); settings: TR-UAS-bla GripTite HEK 293, beta-lactamase ratio, agonist mode, 18 h, percent of T3 response, DMSO as zero; series mostly up to 76.7 µM
Summary of the method: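 Cells (2500/well) were seeded, incubated 4 hrs at 37 C, dosed with a compound series, incubated 18 hrs, loaded with CCF4 dye for 2 hrs at RT, then read for fluorescence. Data were scaled between DMSO (0%) and 10 nM T3 (100%).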

[4] = qHTS assay for small molecule antagonists of retinoid X receptor alpha signaling (AID 588546; active = well fitted inhibition curve with a large enough effect in the signal ratio, with a control signal flat, not every such curve was filed as active; the % refers to the signal ratio;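 note: cells stimulated with 9-cis-retinoic acid as agonist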); settings: HEK293T RXRa-UAS-bla, beta-lactamase ratio, antagonist mode; measured here: W530 green channel, cytotoxicity proxy
Summary of the method: (§1)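 Beta-lactamase reporter inhibition, read as CCF4 fluorescence ratio (ex 405, em 460/530 nm) after 2 h at RT. HEK293T UAS-bla cells, 2500/well, were stimulated with 9-cis-RA at 500 or 100 nM final alongside test compound for 18 h at 37 C.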

[5] = target: Retinoic acid receptor RXR-alpha (Homo sapiens) (UniProt P19793); experiment: as above; settings: HEK293T RXRa-UAS-bla, beta-lactamase ratio, antagonist mode
Summary of the method: as §1

[6] = target: Thyroid hormone receptor beta (Homo sapiens) (UniProt P10828); experiment: qHTS assay for small molecule antagonists of thyroid hormone receptor beta signaling (AID 588547; active = well fitted inhibition curve with a large enough effect in the signal ratio, with a control signal flat, not every such curve was filed as active; the % refers to the signal ratio;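 note: cells stimulated with 0.4 nM T3 agonist during compound exposure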); settings: TR-UAS-bla HEK293, beta-lactamase ratio, antagonist mode, 18 h
Summary of the method: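 Inhibition of T3-driven (0.4nM final) beta-lactamase reporter activity was measured over 0.59 nM to 92 uM compound after 18 h at 37 C. The cells were GripTite HEK293 TR-UAS-bla in charcoal/dextran-stripped serum, with CCF4 ratio read-out and IC50 from Hill fits.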

[7] = target: Voltage-gated inwardly rectifying potassium channel KCNH2 (Homo sapiens) (UniProt Q12809); experiment: qHTS Assay for Small Molecule Inhibitors of the Human hERG Channel Activity (AID 588834; active = well fitted curve in the direction sought with a large enough effect; an effect the other way counts as inactive or inconclusive;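 note: top concentration of the series differs between compounds; lower thallium flux fluorescence means stronger hERG block; nearly all actives have a fitted effect of over 50% in size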); settings: U2OS BacMam hERG, FluxOR thallium flux fluorescence; series mostly up to 92.2 µM
Summary of the method: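 Homogeneous FluxOR thallium flux assay using hERG-expressing U2OS cells (BacMam). Compound treatment about 10 minutes preceded stimulation; reduced fluorescence taken as channel block.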

[8] = qHTS assay for small molecule agonists of the antioxidant response element (ARE) signaling pathway (AID 651741; active = well fitted activation curve with a large enough effect in the signal ratio; the % refers to the signal ratio); settings: HepG2 ARE-bla reporter, beta-lactamase FRET ratio, 16 h; series mostly up to 96 µM
Summary of the method: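 Beta-lactamase reporter under ARE control in HepG2 cells, 2,000 per well, was induced by 16 h compound treatment at 37 C. Read-out was fluorescence from LiveBLAzer B/G FRET substrate after 2 h at room temperature.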

[9] = qHTS assay for small molecule activators of the p53 signaling pathway (AID 651743; active = well fitted activation curve with a large enough effect in the signal ratio, not every such curve was filed as active; the % refers to the signal ratio); settings: HCT-116 p53RE-bla, beta-lactamase FRET ratio, 16 h; stronger effect = higher value
Summary of the method: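 After 16 hours compound treatment at 37 C, HCT-116 cells stably expressing p53RE-driven beta-lactamase were loaded with LiveBLAzer B/G FRET substrate for 2 hours at room temperature. Fluorescence intensity served as the p53 activation read-out.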

[10] = qHTS assay for small molecule activators of the nuclear factor-kappa B (NF-kB) signaling pathway (AID 651749; active = well fitted activation curve with a large enough effect in the signal ratio; the % refers to the signal ratio); settings: NF-kB-bla ME-180 cells, beta-lactamase FRET ratio, 16 h; stronger effect = higher value
Summary of the method: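 Activation measured after 16 hr compound treatment at 37C, 5% CO2, of 2,000 ME-180 cells/well stably expressing an NF-kB response element–driven beta-lactamase reporter, via FRET-disruption fluorescence.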

[11] = qHTS assay for small molecule disruptors of the mitochondrial membrane potential - 1 hr assay (AID 651754); settings: series mostly up to 92.2 µM; note: nearly all actives have a fitted effect of over 35% in size
Summary of the method: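 Loss of mitochondrial potential shifts the cationic dye from red mitochondrial aggregates to green cytoplasmic monomers. Cells (HepG2) are treated with compound for 1 hr before a 30 min dye incubation at 37C.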

[12] = qHTS assay for small molecule disruptors of the mitochondrial membrane potential - 5 hr assay (AID 651755); settings: JC-1-type ratio dye; series mostly up to 92.2 µM; note: nearly all actives have a fitted effect of over 40% in size
Summary of the method: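 Membrane-potential dye readout: red aggregate (540 ex/590 em) versus green monomer (490 ex/535 em) fluorescence after 30 min dye loading, following 5 hr compound exposure at 37C of overnight-plated HepG2 cells.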

[13] = target: Tumor necrosis factor (Homo sapiens) (UniProt P01375); experiment: qHTS assay to identify small molecules that stimulate Tumor Necrosis Factor-alpha (TNF-alpha) secretion (AID 651757; active = well fitted curve in the direction sought with a large enough effect in the signal ratio; the % refers to the signal ratio); settings: Human cells, HTRF 665/615 ratio; series mostly up to 92.2 µM
Summary of the method: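 Human monocytic THP-1 cells are plated, treated with compound and held at 37 C for 17 hrs. Labeled anti-TNF-alpha antibody mixture is then added; after 3 hr at room temperature, TR-FRET signal reports secreted TNF-alpha.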

[14] = qHTS assay for environmental chemicals that activate the Aryl hydrocarbon Receptor (AhR) signaling pathway (AID 651777; active = well fitted curve in the direction sought with a large enough effect; an effect the other way counts as inactive or inconclusive; note: nearly all actives have a fitted effect of over 15% in size); settings: 1A2-DRE human hepatoma cells, luciferase, 24 h; activation: stronger effect = higher value
Summary of the method: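 Quantitative HTS in stably transfected human liver-derived cells whose luciferase gene sits downstream of the CYP1A2 promoter and dioxin response element. After 24 hr exposure at 37 C, One-Glo luminescence was measured.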

[15] = target: Peroxisome proliferator-activated receptor alpha (Homo sapiens) (UniProt Q07869); experiment: qHTS assay for small molecule agonists of the peroxisome proliferator-activated receptor alpha (PPARalpha) signaling pathway (AID 651778; active = well fitted curve in the direction sought with a large enough effect; an effect the other way counts as inactive or inconclusive); settings: PathHunter PPARalpha complementation, chemiluminescence, 6 h; stronger effect = higher value
Summary of the method: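 Chemiluminescence from complemented enzyme reported PPARalpha activation in cells after 6 hr of compound treatment at 37 C. The detection reagent was incubated for 60 min at room temperature, and compounds were scored as agonists.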

[16] = target: Nuclear receptor ROR-gamma (Homo sapiens) (UniProt P51449); experiment: qHTS assay for small molecule antagonists of the retinoid-related orphan receptor gamma (ROR-gamma) signaling pathway (AID 651802; active = well fitted curve in the direction sought with a large enough effect; an effect the other way counts as inactive or inconclusive;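 note: CHO cells with doxycycline-induced ROR-gamma expression; nearly all actives have a fitted effect of over 60% in size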); settings: ROR-gamma antagonist cell reporter assay; series mostly up to 92.2 µM
Summary of the method: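 Steps: cells dispensed; compound or DMSO transferred by pin tool; doxycycline added to induce the ROR response element-driven luciferase; plates held 16hr at 37C; ONE-Glo added and luminescence measured.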

[17] = qHTS assay for small molecule agonists of the antioxidant response element (ARE) signaling pathway measured by Nrf2-dependant transcriptional activity (AID 720636; active = well fitted curve in the direction sought with a large enough effect in the repeat runs; an effect the other way counts as inactive or inconclusive); settings: ARE-luc HepG2, Nrf2 luciferase reporter, 16 h; series mostly up to 92.4 µM
Summary of the method: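 Quantitative HTS format in HepG2 cells stably expressing an ARE-luciferase reporter; 16 hr compound treatment at 37 C, luciferase signal detected with ONE-Glo.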

[18] = qHTS assay for small molecule antagonists of the retinoid-related orphan receptor gamma (ROR-gamma) signaling pathway - cell viability counter screen (AID 720652; active = well fitted curve in the direction sought with a large enough effect in the repeat runs; an effect the other way counts as inactive or inconclusive;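 note: CHO reporter cells with doxycycline-induced ROR-gamma expression; compound exposure lasted 16 hr before ATP read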); settings: RORgamma reporter cell line viability counter screen; series mostly up to 92.2 µM
Summary of the method: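 Steps: seed CHO cells bearing TET-inducible ROR and ROR response element-luciferase; rest 5 hr at 37 C; add compound, then doxycycline; incubate 16 hr; add CellTiter-Glo and read luminescence as ATP-based viability.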

[19] = qHTS assay for small molecule agonists of the antioxidant response element (ARE) signaling pathway measured by Nrf2-dependant transcriptional activity - cell viability counter screen (AID 720653; active = well fitted curve in the direction sought with a large enough effect in the repeat runs; an effect the other way counts as inactive or inconclusive); settings: ARE-bla HepG2 viability, CellTiter-Glo ATP luminescence, 16 h; stronger effect = lower value
Summary of the method: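 Cytotoxicity counter screen: intracellular ATP quantified by CellTiter-Glo luminescence in the same ARE-bla HepG2 plates, after 16 h compound exposure and a 2 h beta-lactamase substrate step.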

[20] = qHTS assay to identify small molecules that stimulate interleukin-8 (IL-8) secretion (AID 651758; active = well fitted activation curve with a large enough effect in the signal ratio; the % refers to the signal ratio); settings: HTRF ratio (665/615); series mostly up to 92.2 µM
Summary of the method: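 Secreted IL-8 measured homogeneously by TR-FRET (two labelled anti-IL-8 antibodies, 1-3 h at room temperature) after a 16 h, 37 C compound treatment of THP-1 cells at 2000 cells/well.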

Nuclear receptor ROR-gamma (Homo sapiens), sequence (P51449 whole entry, looked up): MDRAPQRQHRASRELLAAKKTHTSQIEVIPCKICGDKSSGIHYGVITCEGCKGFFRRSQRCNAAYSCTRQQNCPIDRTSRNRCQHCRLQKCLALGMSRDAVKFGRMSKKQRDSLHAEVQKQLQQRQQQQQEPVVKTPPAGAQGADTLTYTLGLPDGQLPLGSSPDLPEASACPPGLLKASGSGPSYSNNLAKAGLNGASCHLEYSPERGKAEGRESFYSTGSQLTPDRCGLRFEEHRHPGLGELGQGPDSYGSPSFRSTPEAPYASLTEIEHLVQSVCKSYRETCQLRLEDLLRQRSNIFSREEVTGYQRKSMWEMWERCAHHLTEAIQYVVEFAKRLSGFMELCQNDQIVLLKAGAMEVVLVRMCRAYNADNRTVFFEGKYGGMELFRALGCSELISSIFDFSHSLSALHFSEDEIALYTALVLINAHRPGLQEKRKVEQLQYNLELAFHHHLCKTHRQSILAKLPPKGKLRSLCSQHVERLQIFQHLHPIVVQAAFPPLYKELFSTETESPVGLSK
Voltage-gated inwardly rectifying potassium channel KCNH2 (Homo sapiens), sequence (Q12809 whole entry, looked up): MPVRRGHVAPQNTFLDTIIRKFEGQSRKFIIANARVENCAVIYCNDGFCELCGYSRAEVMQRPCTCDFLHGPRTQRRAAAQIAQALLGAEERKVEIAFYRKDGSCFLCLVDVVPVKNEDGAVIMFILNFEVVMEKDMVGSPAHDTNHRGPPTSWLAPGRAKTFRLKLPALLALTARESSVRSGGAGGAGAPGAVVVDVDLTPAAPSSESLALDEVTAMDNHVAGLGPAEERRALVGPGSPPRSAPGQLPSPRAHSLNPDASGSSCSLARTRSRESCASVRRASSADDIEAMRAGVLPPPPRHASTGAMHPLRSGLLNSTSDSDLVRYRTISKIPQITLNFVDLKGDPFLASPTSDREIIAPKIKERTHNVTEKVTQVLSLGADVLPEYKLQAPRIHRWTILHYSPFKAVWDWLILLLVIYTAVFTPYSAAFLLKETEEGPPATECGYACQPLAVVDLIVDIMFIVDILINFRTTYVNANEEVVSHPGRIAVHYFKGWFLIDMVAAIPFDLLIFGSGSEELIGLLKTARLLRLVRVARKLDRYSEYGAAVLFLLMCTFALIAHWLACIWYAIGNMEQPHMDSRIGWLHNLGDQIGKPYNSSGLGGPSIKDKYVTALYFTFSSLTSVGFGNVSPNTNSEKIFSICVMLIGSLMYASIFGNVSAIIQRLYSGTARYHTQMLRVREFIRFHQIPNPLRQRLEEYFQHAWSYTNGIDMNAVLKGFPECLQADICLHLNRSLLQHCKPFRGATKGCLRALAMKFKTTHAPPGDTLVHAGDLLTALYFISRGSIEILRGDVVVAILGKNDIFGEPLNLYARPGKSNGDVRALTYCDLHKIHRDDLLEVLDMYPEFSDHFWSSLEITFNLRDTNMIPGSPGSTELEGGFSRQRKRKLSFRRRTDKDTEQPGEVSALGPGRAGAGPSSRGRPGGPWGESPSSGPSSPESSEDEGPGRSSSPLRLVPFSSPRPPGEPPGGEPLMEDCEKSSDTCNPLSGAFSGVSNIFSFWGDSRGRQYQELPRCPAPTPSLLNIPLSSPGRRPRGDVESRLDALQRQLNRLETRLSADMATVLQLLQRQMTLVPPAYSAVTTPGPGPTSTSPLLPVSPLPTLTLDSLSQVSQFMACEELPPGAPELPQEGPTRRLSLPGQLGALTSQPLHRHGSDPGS
Retinoic acid receptor RXR-alpha (Homo sapiens), sequence (P19793 whole entry, looked up): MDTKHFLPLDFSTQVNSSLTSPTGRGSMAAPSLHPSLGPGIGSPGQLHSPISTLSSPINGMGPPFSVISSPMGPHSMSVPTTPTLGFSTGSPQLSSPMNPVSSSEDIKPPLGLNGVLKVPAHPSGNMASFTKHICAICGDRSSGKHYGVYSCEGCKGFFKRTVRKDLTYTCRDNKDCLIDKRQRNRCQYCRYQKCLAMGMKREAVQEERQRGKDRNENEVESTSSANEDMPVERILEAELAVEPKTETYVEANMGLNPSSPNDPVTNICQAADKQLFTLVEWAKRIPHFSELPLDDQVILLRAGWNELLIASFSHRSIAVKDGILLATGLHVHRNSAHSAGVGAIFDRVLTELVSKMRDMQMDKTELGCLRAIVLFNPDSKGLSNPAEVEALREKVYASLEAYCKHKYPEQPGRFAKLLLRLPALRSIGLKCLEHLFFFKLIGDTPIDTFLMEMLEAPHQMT
Peroxisome proliferator-activated receptor alpha (Homo sapiens), sequence (Q07869 whole entry, looked up): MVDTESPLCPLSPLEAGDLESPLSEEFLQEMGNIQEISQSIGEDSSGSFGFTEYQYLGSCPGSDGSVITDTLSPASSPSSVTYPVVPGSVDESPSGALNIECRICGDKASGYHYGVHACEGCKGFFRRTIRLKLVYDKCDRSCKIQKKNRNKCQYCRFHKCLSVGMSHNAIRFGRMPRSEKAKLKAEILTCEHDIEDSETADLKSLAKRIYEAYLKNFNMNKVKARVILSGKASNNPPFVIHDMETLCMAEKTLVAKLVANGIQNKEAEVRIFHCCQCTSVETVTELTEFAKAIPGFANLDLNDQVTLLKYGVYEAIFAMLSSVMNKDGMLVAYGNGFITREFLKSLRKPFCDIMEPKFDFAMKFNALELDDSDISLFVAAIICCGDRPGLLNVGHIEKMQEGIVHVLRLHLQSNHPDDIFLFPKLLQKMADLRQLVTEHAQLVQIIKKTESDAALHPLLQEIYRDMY
Tumor necrosis factor (Homo sapiens), sequence (P01375 whole entry, looked up): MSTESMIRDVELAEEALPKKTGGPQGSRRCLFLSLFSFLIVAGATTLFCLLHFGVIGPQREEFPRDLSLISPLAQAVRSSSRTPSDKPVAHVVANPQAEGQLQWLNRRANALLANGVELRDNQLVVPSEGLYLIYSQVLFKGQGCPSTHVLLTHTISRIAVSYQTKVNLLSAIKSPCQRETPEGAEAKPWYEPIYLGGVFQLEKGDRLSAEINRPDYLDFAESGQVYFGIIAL
Thyroid hormone receptor beta (Homo sapiens), sequence (P10828 whole entry, looked up): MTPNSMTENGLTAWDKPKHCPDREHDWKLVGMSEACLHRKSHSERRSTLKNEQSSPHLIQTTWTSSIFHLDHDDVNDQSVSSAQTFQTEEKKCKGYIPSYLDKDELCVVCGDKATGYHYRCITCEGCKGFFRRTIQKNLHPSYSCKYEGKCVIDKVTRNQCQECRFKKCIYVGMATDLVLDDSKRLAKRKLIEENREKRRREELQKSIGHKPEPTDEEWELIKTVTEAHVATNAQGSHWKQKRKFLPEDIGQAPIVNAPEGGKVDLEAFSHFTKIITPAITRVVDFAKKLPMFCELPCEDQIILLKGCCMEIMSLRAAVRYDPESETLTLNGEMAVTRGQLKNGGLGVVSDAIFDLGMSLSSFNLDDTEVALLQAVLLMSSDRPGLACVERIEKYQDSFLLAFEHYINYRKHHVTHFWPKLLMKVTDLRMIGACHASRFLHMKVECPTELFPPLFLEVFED

SMILES | max response [1] | outcome [2] | outcome [3] | max response [4] | max response [5] | activity change % (negative = inhibition) [6] | Potency [7] | Potency [8] | activation [9] | activation [10] | Potency [11] | Potency [12] | Potency [13] | activation [14] | max response [15] | Potency [16] | outcome [17] | Potency [18] | max response [19] | Potency [20]
CCC=O | 2.22% | inactive | inactive | -6.66% | 0.991% (inactive) | -3.74% (inactive) | inactive | inactive | -0.942% (inactive) | -1.21% (inactive) | inactive | inactive | inactive | -0.0092% (inactive) | -0.926% (inactive) | inactive | inactive | inactive | -3.76% (inactive) | –
CC/C=C/C#N | -6.67% | inactive | inactive | -0.89% | 10.5% (inactive) | 3.84% (inactive) | inactive | inactive | -0.654% (inactive) | -2.54% (inactive) | inactive | inactive | inactive | – | 9.19% (inactive) | – | inactive | inactive | – | –
CCCCC(CC)CO (stereo not given) | -6.11% | inactive | inactive | -1.2% | 16% (inactive) | -6.25% (inactive) | inactive | inactive | -4.64% (inactive) | -1.43% (inactive) | inactive | inactive | inactive | -0.248% (inactive) | – | – | inactive | inactive | 7.9% (inactive) | inactive
O=C(O)c1cccc([N+](=O)[O-])c1 | -11.3% and -11.9% | inactive | inactive | -5.28% and -12.1% | -4.13% (inactive) and 8.19% (inactive) | 3.98% (inactive) and -3.17% (inactive) | inactive | inactive | -1.71% (inactive) and -6.43% (inactive) | -1.01% (inactive) and -3.15% (inactive) | inactive | – | inactive | – | – | inactive | inactive | inactive | 20.3% (inactive) and -7.83% (inactive) | –
CCC(C)O (stereo not given) | -20.4% | inactive | inactive | 2.22% | 4.59% (inactive) | -7.82% (inactive) | inactive | inactive | -1.8% (inactive) | – | inactive | inactive | inactive | – | 0.282% (inactive) | inactive | inactive | inactive | -9.02% (inactive) | inactive
Nc1cc(S(=O)(=O)O)ccc1O | 6.72% | inactive | inactive | 0.685% | 10% (inactive) | 6.95% (inactive) | inactive | inactive | -1.55% (inactive) | – | inactive | inactive | inactive | -0.613% (inactive) | -7.35% (inactive) | inactive | inactive | inactive | – | inactive
Cc1ccccc1C#N | -8.62% | inactive | inactive | -10.7% | 15.6% (inactive) | 4.81% (inactive) | inactive | inactive | -0.804% (inactive) | – | inactive | inactive | inactive | 3.69% (inactive) | -1.24% (inactive) | inactive | inactive | inactive | -8.58% (inactive) | inactive
NC(=S)NNC(N)=S | -14.7% and -3.73% | inactive | inactive | -7.09% | -19.9% (inactive) | -0.459% (inactive) and 12.6% (inactive) | inactive | inactive | 1.05% (inactive) and -1.18% (inactive) | -0.0609% (inactive) and -1.04% (inactive) | – | inactive | inactive | – | – | inactive | inactive | inactive | 1.26% (inactive) and -5.12% (inactive) | –
NC(=O)NC(N)=O | 6.09% | inactive | inactive | -1.82% | 66.5% (inactive) | 9.23% (inactive) | inactive | inactive | -4.91% (inactive) | – | inactive | inactive | inactive | 2.56% (inactive) | -2.74% (inactive) | inactive | inactive | inactive | – | –
COC(=O)CCC(=O)OC | -2.46% | inactive | inactive | 1.7% | 6.03% (inactive) | 1.67% (inactive) | inactive | inactive | -2.9% (inactive) | 0.407% (inactive) | inactive | – | inactive | – | 7.56% (inactive) | inactive | inactive | inactive | -12.8% (inactive) | inactive
O=C(O)c1c(Cl)cccc1Cl | -13.5% | inactive | inactive | 2.22% | 13.3% (inactive) | 3.89% (inactive) | inactive | inactive | -0.426% (inactive) | – | inactive | inactive | inactive | -0.92% (inactive) | 0.175% (inactive) | inactive | inactive | inactive | -7.83% (inactive) | inactive
Cc1cc(C)cc(O)c1 | 0.806% | inactive | inactive | -5.75% | 24.6% (inactive) | 2.53% (inactive) | inactive | inactive | -2.15% (inactive) | – | inactive | inactive | inactive | -0.55% (inactive) | -2.86% (inactive) | inactive | inactive | inactive | -0.981% (inactive) | –
C=C(C)C(=O)OC | -17.1% | inactive | inactive | -11.6% | -3.12% (inactive) | -1.4% (inactive) | inactive | inactive | -0.845% (inactive) | -2.84% (inactive) | – | inactive | inactive | 0.279% (inactive) | 0.595% (inactive) | inactive | inactive | inactive | 4.29% (inactive) | –
